Records with an inconclusive call do not appear. The source made the active and inactive calls. Calls follow the shape of the dose curve; as a rule, active = well fitted curve in the direction sought with a large enough effect; inconclusive = small, poorly fitted or top-dose-only effect, or another doubt; inactive = no such curve, though single readings can be large; an effect the other way counts as inactive or inconclusive.
Columns and labels:
[1] = biological target: Rap guanine nucleotide exchange factor 3 (Homo sapiens) (UniProt O95398); assay: Confirmatory qHTS for agonist of cAMP-regulated guanine nucleotide exchange factor 3 (EPAC1) (AID 1645881);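 also: EPAC1 catalysed release of BODIPY-GDP from Rap1B seen as fluorescence loss; 100% = effect of cAMP agonist control; nearly all actives have a fitted effect of over 75% in size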
[2] = biological target: Rap guanine nucleotide exchange factor 4 (Homo sapiens) (UniProt Q8WZA2); assay: Confirmatory qHTS for agonist of cAMP-regulated guanine nucleotide exchange factor 4 (EPAC2) (AID 1645884);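 also: nucleotide exchange releases bodipy-GDP from Rap1 and this lowers its fluorescence; % is scaled to controls: 0 for no effect and ±100 for the full control effect; nearly all actives have a fitted effect of over 65% in size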
[3] = biological target: Rap guanine nucleotide exchange factor 4 (Homo sapiens) (UniProt Q8WZA2); assay: Confirmatory qHTS for antagonist of cAMP-regulated guanine nucleotide exchange factor 4 (EPAC2) (AID 1645885); also: nearly all actives have a fitted effect of over 25% in size; also: potency is read from the fitted curve at half-maximal effect; as to activity change, negative = inhibition: % is scaled to controls: 0 for no effect and ±100 for the full control effect
[4] = biological target: Rap guanine nucleotide exchange factor 3 (Homo sapiens) (UniProt O95398); assay: Counterscreen qHTS for antagonist of cAMP-regulated guanine nucleotide exchange factor 3 (EPAC1) (AID 1645888);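 also: fluorescence loss as bound BODIPY-GDP is released from Rap1B; % of control where 0% means no effect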
Summary of the method: (§1)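 Rap1B–BODIPY-GDP (250 nM) with 50 uM GDP; compounds pin-transferred to 9.74 nM–152 uM final (activator) or from 7.32 nM upwards (inhibitor). Fluorescence Ex/Em 480/540 nm read at 5 and 30 min, then after adding cAMP or buffer, at room temperature.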

[5] = biological target: Rap guanine nucleotide exchange factor 3 (Homo sapiens) (UniProt O95398); assay: Counterscreen qHTS for agonist of cAMP-regulated guanine nucleotide exchange factor 3 (EPAC1) (AID 1645889); also: nearly all actives have a fitted effect of over 40% in size; also: potency is read from the fitted curve at half-maximal effect; as to activation: % of control where 0% means no effect
Summary of the method: as §1

Sequence of Rap guanine nucleotide exchange factor 4 (Homo sapiens) (Q8WZA2 whole entry, looked up): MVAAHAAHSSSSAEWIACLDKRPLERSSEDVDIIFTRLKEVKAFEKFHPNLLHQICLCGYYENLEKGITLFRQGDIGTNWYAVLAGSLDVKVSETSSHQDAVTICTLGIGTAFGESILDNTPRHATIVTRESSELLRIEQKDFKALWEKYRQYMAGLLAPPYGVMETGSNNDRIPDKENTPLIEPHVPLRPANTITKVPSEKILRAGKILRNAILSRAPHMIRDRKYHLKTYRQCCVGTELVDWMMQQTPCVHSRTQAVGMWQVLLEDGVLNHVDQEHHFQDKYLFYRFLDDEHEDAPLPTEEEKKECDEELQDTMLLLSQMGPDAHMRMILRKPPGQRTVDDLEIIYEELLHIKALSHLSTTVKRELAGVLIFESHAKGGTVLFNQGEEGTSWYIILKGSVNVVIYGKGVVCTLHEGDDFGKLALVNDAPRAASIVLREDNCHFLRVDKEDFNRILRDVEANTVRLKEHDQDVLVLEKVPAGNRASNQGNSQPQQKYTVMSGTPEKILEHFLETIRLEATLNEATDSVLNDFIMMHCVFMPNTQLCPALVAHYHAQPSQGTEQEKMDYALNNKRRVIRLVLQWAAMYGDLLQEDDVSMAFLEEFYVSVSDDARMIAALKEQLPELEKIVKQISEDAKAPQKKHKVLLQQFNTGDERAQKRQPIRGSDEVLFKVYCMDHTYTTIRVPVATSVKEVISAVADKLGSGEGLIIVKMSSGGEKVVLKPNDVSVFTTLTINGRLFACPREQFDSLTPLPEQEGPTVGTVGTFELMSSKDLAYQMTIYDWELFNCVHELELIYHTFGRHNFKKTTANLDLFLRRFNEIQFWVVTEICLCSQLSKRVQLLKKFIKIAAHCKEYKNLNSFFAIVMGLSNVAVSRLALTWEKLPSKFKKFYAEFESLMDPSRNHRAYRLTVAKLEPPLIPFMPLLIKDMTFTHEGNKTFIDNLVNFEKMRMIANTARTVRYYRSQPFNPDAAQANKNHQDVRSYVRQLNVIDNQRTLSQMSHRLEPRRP
Sequence of Rap guanine nucleotide exchange factor 3 (Homo sapiens) (O95398 whole entry, looked up): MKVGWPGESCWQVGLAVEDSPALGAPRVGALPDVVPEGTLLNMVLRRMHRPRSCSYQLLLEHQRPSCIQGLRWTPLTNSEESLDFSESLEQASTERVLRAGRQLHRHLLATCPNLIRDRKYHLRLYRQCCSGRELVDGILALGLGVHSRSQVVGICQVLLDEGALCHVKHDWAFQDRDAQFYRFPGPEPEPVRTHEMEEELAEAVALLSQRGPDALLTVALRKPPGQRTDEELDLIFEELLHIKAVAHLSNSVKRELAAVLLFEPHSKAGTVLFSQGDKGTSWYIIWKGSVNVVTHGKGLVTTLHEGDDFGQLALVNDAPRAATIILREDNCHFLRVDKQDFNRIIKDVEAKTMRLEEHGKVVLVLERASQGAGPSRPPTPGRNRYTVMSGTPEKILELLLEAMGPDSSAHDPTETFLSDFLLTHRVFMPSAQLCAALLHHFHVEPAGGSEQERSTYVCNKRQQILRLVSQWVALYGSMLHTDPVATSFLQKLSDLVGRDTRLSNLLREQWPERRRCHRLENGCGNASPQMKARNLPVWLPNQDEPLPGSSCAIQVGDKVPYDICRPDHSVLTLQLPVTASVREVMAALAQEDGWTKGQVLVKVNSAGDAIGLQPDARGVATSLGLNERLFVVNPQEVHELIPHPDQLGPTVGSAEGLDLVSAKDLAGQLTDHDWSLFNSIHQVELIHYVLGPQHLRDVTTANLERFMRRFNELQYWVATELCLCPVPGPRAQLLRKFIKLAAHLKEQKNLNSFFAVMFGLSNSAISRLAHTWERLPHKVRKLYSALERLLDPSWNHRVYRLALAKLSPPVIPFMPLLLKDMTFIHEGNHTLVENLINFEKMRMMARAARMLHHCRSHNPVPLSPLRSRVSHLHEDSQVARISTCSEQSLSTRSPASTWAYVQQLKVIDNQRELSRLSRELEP

CCCCOc1cccc(C2C(C(=O)c3ccc(C)o3)=C(O)C(=O)N2c2nnc(C)s2)c1 (stereo not given)
inactive: Potency [1] | Potency [2] | Potency [3] | Potency [4] | Potency [5]

CC(C)C[C@H]1COCCS(=O)(=O)N1Cc1cccc(Cl)c1
inactive: Potency [1] | activation [2] 5.51% [at 17.1 µM, percent relative to cAMP agonist control] | Potency [3] | activity change, negative = inhibition [4] -14.3% [at 30.8 µM] | activation [5] 2.08% [at 30.8 µM]

O=C1NC(=O)/C(=C/c2ccc(-c3cc(C(=O)O)ccc3Cl)o2)S1
inactive: Potency [1] | activation [2] 7.65% [at 17.1 µM, percent relative to cAMP agonist control] | Potency [3] | activity change, negative = inhibition [4] 4.91% [at 30.8 µM] | activation [5] 8.4% [at 30.8 µM]

COc1cccc(C(NC(C)=O)c2ccc3cccnc3c2O)c1 (stereo not given)
active: Potency [3] 19 µM
inactive: Potency [1] | Potency [2] | Potency [4] | Potency [5]

COC(=O)c1ccc2nc(-c3ccco3)c(Cc3ccc(OC)cc3C)n2c1
inactive: Potency [1] | Potency [2] | Potency [3] | Potency [4] | Potency [5]

CCOC(=O)C1=C(C)N=c2sc(=Cc3cc(Cl)c(OCC(=O)O)c(Cl)c3)c(=O)n2C1c1cccc(OC)c1 (stereo not given)
inactive: Potency [1] | Potency [2] | Potency [3] | Potency [4] | Potency [5]

Cc1ccc(NC(=O)CN2C(=O)S/C(=C/c3ccc(O)c([N+](=O)[O-])c3)C2=O)cc1C
inactive: Potency [1] | Potency [2] | Potency [3] | Potency [4] | Potency [5]

COc1cccc(OCc2cc(/C=N/Nc3ccc(C(=O)O)cc3)ccc2OC)c1
inactive: Potency [1] | activation [2] 6.81% [at 17.1 µM, percent relative to cAMP agonist control] | Potency [3] | activity change, negative = inhibition [4] -4.72% [at 30.8 µM] | activation [5] 21.5% [at 30.8 µM]

CN(CC(=O)Nc1ccc(Cl)c(C(F)(F)F)c1)C(=O)Cc1c[nH]c2ccccc12
inactive: Potency [1] | activation [2] 5.51% [at 17.1 µM, percent relative to cAMP agonist control] | Potency [3] | activity change, negative = inhibition [4] -15.4% [at 30.8 µM] | activation [5] 36.2% [at 30.8 µM]

CC(C)c1cccc(-c2ccc3c(c2)S(=O)(=O)c2cccc(C(=O)O)c2C3=O)c1
inactive: Potency [1] | Potency [2] | Potency [3] | Potency [4] | Potency [5]

COc1ccc2sc(-c3ccc(N(C)C)cc3)c(C#CC(C)(C)O)c2c1
inactive: Potency [1] | Potency [2] | Potency [3] | Potency [4] | Potency [5]

C=CCc1cccc(CNc2c(C)cc(C)cc2C)c1O
inactive: Potency [1] | Potency [2] | Potency [3] | Potency [4] | Potency [5]

Cc1ccccc1CN(C)CC(=O)Nc1c(C)cccc1C(C)C
inactive: Potency [1] | activation [2] 7.02% [at 17.1 µM, percent relative to cAMP agonist control] | Potency [3] | activity change, negative = inhibition [4] -6.66% [at 30.8 µM] | activation [5] -4.69% [at 30.8 µM]

COc1ccccc1Cc1c(-c2ccco2)nc2c(C)cc(Br)cn12
inactive: Potency [1] | activation [2] 7.54% [at 17.1 µM, percent relative to cAMP agonist control] | Potency [3] | activity change, negative = inhibition [4] -14.6% [at 30.8 µM] | activation [5] 13.2% [at 30.8 µM]

O=C(O)C(Cc1c[nH]c2ccccc12)NS(=O)(=O)c1cccc(Cl)c1Cl (stereo not given)
inactive: Potency [1] | Potency [2] | Potency [3] | Potency [4] | Potency [5]

COc1ccccc1C1CC(=O)Oc2cc(C)c(Cl)cc21 (stereo not given)
active: Potency [3] 9.53 µM
inactive: Potency [1] | Potency [2] | Potency [4] | Potency [5]

CCc1cc(-c2n[nH]c(C)c2-c2nc(C)cs2)c(O)cc1OC
inactive: Potency [1] | activation [2] 5.22% [at 17.1 µM, percent relative to cAMP agonist control] | Potency [3] | activity change, negative = inhibition [4] -17% [at 30.8 µM] | activation [5] 34.8% [at 30.8 µM]

Cc1ccc(C)c(-c2ccc(=O)n(Cc3ccc(F)cc3Cl)n2)c1
inactive: Potency [1] | Potency [2] | Potency [3] | Potency [4] | Potency [5]

Cc1c(N=Cc2cc(Br)cc(Br)c2O)cccc1C(=O)O
inactive: Potency [1] | activation [2] -1.44% [at 17.1 µM, percent relative to cAMP agonist control] | Potency [3] | activity change, negative = inhibition [4] -0.566% [at 30.8 µM] | activation [5] 3.4% [at 30.8 µM]

CC1CCCCN1S(=O)(=O)c1ccc(C(=O)Nc2nnc(-c3ccccc3Cl)o2)cc1 (stereo not given)
inactive: Potency [1] | activation [2] 0% [at 17.1 µM, percent relative to cAMP agonist control] | Potency [3] | activity change, negative = inhibition [4] -13.1% [at 30.8 µM] | activation [5] 16.2% [at 30.8 µM]

CC1=NN(c2ccc(Br)cc2)C(=O)/C1=C/c1cccs1
inactive: Potency [1] | activation [2] 4.12% [at 17.1 µM, percent relative to cAMP agonist control] | Potency [3] | activity change, negative = inhibition [4] 29.1% [at 30.8 µM]
active: Potency [5] 14.1 µM

Cc1ccc(C)c(S(=O)(=O)N2CCN(C(=O)CCNC(=O)c3ccc(Br)cc3)CC2)c1
inactive: Potency [1] | Potency [2] | Potency [3] | Potency [4] | Potency [5]

Cn1c(=O)c2c(SCc3cccnc3)nc(CC(C)(C)C)nc2n(C)c1=O
inactive: Potency [1] | activation [2] 6.82% [at 17.1 µM, percent relative to cAMP agonist control] | Potency [3] | activity change, negative = inhibition [4] -15.2% [at 30.8 µM] | activation [5] 9.84% [at 30.8 µM]

COc1cc(NC2c3ncccc3C(=O)N2Cc2ccco2)cc(OC)c1 (stereo not given)
inactive: Potency [1] | Potency [2] | Potency [3] | Potency [4] | Potency [5]

CC(=O)Nc1ccc(S(=O)(=O)Nc2nc3ccccc3nc2-n2ccc(=NC(=O)c3ccccc3)cc2)cc1
inactive: Potency [1] | activation [2] -0.645% [at 17.1 µM, percent relative to cAMP agonist control] | Potency [3] | activity change, negative = inhibition [4] -23.7% [at 30.8 µM] | activation [5] 5.94% [at 30.8 µM]

O=C(CCn1cnc2onc(-c3ccc(F)cc3)c2c1=O)Nc1ccc(F)c(Cl)c1
inactive: Potency [1] | Potency [2] | Potency [3] | Potency [4] | Potency [5]

C=CCN1C(=O)/C(=C/c2ccc(OCC(=O)O)cc2)S/C1=N/c1nccs1
inactive: Potency [1] | activation [2] 0% [at 17.1 µM, percent relative to cAMP agonist control] | Potency [3] | activity change, negative = inhibition [4] -1.64% [at 30.8 µM] | activation [5] 14.3% [at 30.8 µM]

CC(C)C(=O)NC(c1ccccc1)c1cc([N+](=O)[O-])c2cccnc2c1O (stereo not given)
inactive: Potency [1] | activation [2] 4.72% [at 17.1 µM, percent relative to cAMP agonist control] | Potency [3] | activity change, negative = inhibition [4] -3.56% [at 30.8 µM] | activation [5] 39.4% [at 30.8 µM]

CC1(Cc2ccc(OC(F)(F)F)cc2)C(=O)Nc2ccc(OC(F)(F)F)cc21 (stereo not given)
inactive: Potency [1] | activation [2] -11.8% [at 17.1 µM, percent relative to cAMP agonist control] | Potency [3] | activity change, negative = inhibition [4] -17.3% [at 30.8 µM] | activation [5] 35.9% [at 30.8 µM]

Cc1ccccc1OCC(=O)Nc1ccccc1N1CCC(C)CC1
active: Potency [3] 42.6 µM
inactive: Potency [1] | Potency [2] | Potency [4] | Potency [5]

CCOc1cccc(-c2c(C(=O)N/N=C/c3cccs3)nnn2-c2nonc2N)c1
active: Potency [5] 10 µM
inactive: Potency [1] | activation [2] 2.81% [at 17.1 µM, percent relative to cAMP agonist control] | Potency [3] | activity change, negative = inhibition [4] 15% [at 30.8 µM]

O=C(CCN1C(=O)S/C(=C\c2ccc(Cl)cc2)C1=O)Nc1ccc(C(=O)O)cc1
inactive: Potency [1] | Potency [2] | Potency [3] | Potency [4] | Potency [5]

N#C/C(=C/c1cccn1-c1cccc(C(=O)O)c1)c1ccc(F)cc1
inactive: Potency [1] | activation [2] -0.882% [at 17.1 µM, percent relative to cAMP agonist control] | Potency [3] | activity change, negative = inhibition [4] -6.54% [at 30.8 µM] | activation [5] 2.77% [at 30.8 µM]

Cc1ccn2cc(-c3cccc(NC(=O)c4cccs4)c3)nc2c1
inactive: Potency [1] | Potency [2] | Potency [3] | Potency [4] | Potency [5]

Cc1cc2oc(=O)c(CC(=O)O)c(C)c2c2occ(-c3ccccc3)c12
inactive: Potency [1] | Potency [2] | Potency [3] | Potency [4] | Potency [5]

CCC(Oc1ccccc1)C(=O)Nc1ccccc1N1CCCC1 (stereo not given)
inactive: Potency [1] | Potency [2] | Potency [3] | Potency [4] | Potency [5]

CC1CCCN(c2nc3ccccc3nc2C(C#N)S(=O)(=O)c2ccccc2)C1 (stereo not given)
inactive: Potency [1] | Potency [2] | Potency [3] | Potency [4]
active: Potency [5] 22.4 µM

Cc1[nH]c(=O)nc(SCc2cccc(Cl)c2)c1C#N
inactive: Potency [1] | Potency [2] | Potency [3] | Potency [4] | Potency [5]

CC(NC(=O)COc1ccccc1-c1ccccc1)c1ccccc1 (stereo not given)
inactive: Potency [1] | Potency [2] | Potency [3] | Potency [4] | Potency [5]

CCc1ccc(NS(=O)(=O)c2cc3c4c(c2)CCN4C(=O)CC3)cc1
inactive: Potency [1] | Potency [2] | Potency [3] | Potency [4] | Potency [5]

O=c1[nH]n2c(=O)c3c([nH]c2c1N=Nc1cccc(Cl)c1)CCCC3
inactive: Potency [1] | activation [2] -16.2% [at 17.1 µM, percent relative to cAMP agonist control] | Potency [3] | activity change, negative = inhibition [4] -25.4% [at 30.8 µM] | activation [5] -2.93% [at 30.8 µM]
